Data taken from PubChem BioAssay (EPA / NIEHS).
“And” between values parts separate entries of the source, which are not always exact repeats. Equal values may be shown once. Inconclusive results are not listed. The source made the active and inactive calls. The calls were made as follows, unless noted: active = hit-call score of the fitted dose curve at least 0.9, where 1 is the maximum; inconclusive = response in the unintended direction; inactive = score below 0.9.

Legend:
[1] = read-out: Thyroid Hormone Responsive (THRSP), THRSP (gene 7069); test: LTEA_HepaRG_THRSP: Life Technologies and Expression Analysis (LTEA) Assay for Thyroid Hormone Responsive (THRSP) using HepaRG (AID 2283536; active = hit-call score of the fitted dose curve at least 0.9, where 1 is the maximum; inactive = score below 0.9); conditions: mRNA level, 48 h; actives raise or lower the signal
Method in brief: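 Cell model: human HepaRG, approx. 100,000 cells/well, 0.5% DMSO vehicle. Exposure lasts 48 h; phenobarbital 1 mM serves as induction positive control. Gene expression is measured by qRT-PCR against three endogenous control genes.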

[2] = read-out: Cellular tumor antigen p53 (Homo sapiens) (UniProt P04637); test: LTEA_HepaRG_TP53: Life Technologies and Expression Analysis (LTEA) Assay for Tumor Protein P53 (TP53) using HepaRG (AID 2283537; active = hit-call score of the fitted dose curve at least 0.9, where 1 is the maximum; inactive = score below 0.9); conditions: mRNA level, 48 h; actives raise or lower the signal
Method in brief: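 Read-out is TP53 transcript level by microfluidic qRT-PCR, normalised to three housekeeping genes and fitted bidirectionally against DMSO. Human HepaRG cells received compounds for 48 h, highest concentration 100 uM.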

[3] = read-out: UDP glucuronosyltransferase (UGT1A1), UGT1A1 (gene 54658); test: LTEA_HepaRG_UGT1A1: Life Technologies and Expression Analysis (LTEA) Assay for UDP glucuronosyltransferase (UGT1A1) using HepaRG (AID 2283538; active = hit-call score of the fitted dose curve at least 0.9, where 1 is the maximum; inactive = score below 0.9); conditions: mRNA level, 48 h; actives raise or lower the signal
Method in brief: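 HepaRG, 48 h chemical exposure (top 100 uM, half-log 8-pt, 0.5% DMSO vehicle), duplicate wells; qRT-PCR (TaqMan, Fluidigm array) for UGT1A1 mRNA, housekeeping-normalized; bidirectional curve fit vs DMSO baseline.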

[4] = read-out: UDP glucuronosyltransferase (UGT1A6), UGT1A6 (gene 54578); test: LTEA_HepaRG_UGT1A6: Life Technologies and Expression Analysis (LTEA) Assay for UDP glucuronosyltransferase (UGT1A6) using HepaRG (AID 2283539; active = hit-call score of the fitted dose curve at least 0.9, where 1 is the maximum; inactive = score below 0.9); conditions: mRNA level, 48 h; actives raise or lower the signal
Method in brief: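 Expression was quantified by TaqMan qRT-PCR on Fluidigm arrays with ACTB/GAPDH/POLR2A normalization and bidirectional fitting against 0.5% DMSO. HepaRG cells (~100,000/well) were treated in duplicate for 48 h at eight half-log concentrations up to 100 uM in serum-free induction medium.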

[5] = read-out: X-box binding protein 1 (XBP1), XBP1 (gene 7494); test: LTEA_HepaRG_XBP1: Life Technologies and Expression Analysis (LTEA) Assay for X-box binding protein 1 (XBP1) using HepaRG (AID 2283540; active = hit-call score of the fitted dose curve at least 0.9, where 1 is the maximum; inactive = score below 0.9); conditions: mRNA level, 48 h; actives raise or lower the signal
Method in brief: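 XBP1 transcript by qRT-PCR (housekeeping-normalized: ACTB, GAPDH, POLR2A) after 48 h chemical treatment of HepaRG cells, 8-point half-log series topping at 100 uM, vehicle 0.5% DMSO. Gain and loss of signal fitted relative to DMSO.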

[6] = LTEA_HepaRG_LDH_cytotoxicity: Cytotoxicity Assessment in the Life Technologies and Expression Analysis (LTEA) Assay (AID 2283563);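 as to AC50: LDH activity released into spent culture medium as a marker of cell death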
Method in brief: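 LDH release into culture medium read after 48 h chemical treatment of HepaRG cells. Duplicate wells, eight-point half-log series topping at 100 uM, 0.5% DMSO vehicle and baseline.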

[7] = TOX21_p53_BLA_p2_viability: Viability Assessment in the Tox21 HCT-116 p53 Agonism Beta-lactamase Assay, Phase 2 (AID 2283591);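 also: compound exposure lasted 16 h at 37 °C; actives lower the ATP signal meaning cytotoxicity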
Method in brief: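 HCT-116 p53-bla cells (4000/well) rested 5 h at 37C, then received compounds in DMSO (217-fold dilution) for 16 h at 37C, 5% CO2. After the CCF4 read, CellTiter-Glo was added; ATP luminescence was read after 30 min at room temperature.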

[8] = biological target: Cellular tumor antigen p53 (Homo sapiens) (UniProt P04637); test: TOX21_p53_BLA_p2_ratio: Tox21 HCT-116 p53 Agonism Beta-lactamase Assay, Ratio, Phase 2 (AID 2283592)
Cellular tumor antigen p53 (Homo sapiens), sequence (P04637 whole entry, looked up): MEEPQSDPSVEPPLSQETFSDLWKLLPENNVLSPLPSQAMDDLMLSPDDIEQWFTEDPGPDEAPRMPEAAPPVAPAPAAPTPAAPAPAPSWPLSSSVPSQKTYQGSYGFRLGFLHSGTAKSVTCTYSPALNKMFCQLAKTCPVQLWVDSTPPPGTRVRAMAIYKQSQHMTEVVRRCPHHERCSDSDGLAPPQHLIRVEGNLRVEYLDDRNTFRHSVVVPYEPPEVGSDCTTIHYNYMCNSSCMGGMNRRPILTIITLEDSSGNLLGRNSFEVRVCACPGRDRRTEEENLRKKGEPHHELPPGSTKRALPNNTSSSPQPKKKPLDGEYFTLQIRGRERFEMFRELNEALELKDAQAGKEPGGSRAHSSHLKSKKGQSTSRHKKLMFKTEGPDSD
Method in brief: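 Read-out is the blue/green (460/530 nm, 405 nm excitation) ratio after 2 h CCF4-AM loading, fitted as gain versus DMSO. Compounds, pinned at 217-fold dilution from DMSO stocks, stayed 16 h on HCT-116 beta-lactamase reporter cells seeded 5 h earlier.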

[9] = TOX21_p53_BLA_p3_viability: Viability Assessment in the Tox21 HCT-116 p53 Agonism Beta-lactamase Assay, Phase 3 (AID 2283593);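 also: cells exposed to compound for 16 h before reading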
Method in brief: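 HCT-116 cells (4000/well) rested 5 h at 37C, then got DMSO compounds by pin tool (217-fold dilution) for 16 h at 37C, 5% CO2. After the bla read, CellTiter-Glo was added and luminescence read at 30 min, room temperature.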

[10] = biological target: Cellular tumor antigen p53 (Homo sapiens) (UniProt P04637); test: TOX21_p53_BLA_p3_ratio: Tox21 HCT-116 p53 Agonism Beta-lactamase Assay, Ratio, Phase 3 (AID 2283596)
Method in brief: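 Cells were seeded at 4000/well, rested 5 h at 37C, then dosed with DMSO compound solutions (217-fold dilution) for 16 h. CCF4-AM substrate was loaded for 2 h at room temperature, and the 460/530 nm emission ratio was fitted for gain of signal versus DMSO.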

[11] = TOX21_p53_BLA_p4_viability: Viability Assessment in the Tox21 HCT-116 p53 Agonism Beta-lactamase Assay, Phase 4 (AID 2283597);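 also: hits lower the luminescence signal meaning cytotoxicity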
Method in brief: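 Cytotoxicity as reduced cellular ATP (CellTiter-Glo luminescence, 30 min room temperature), measured in the same wells following the CCF4 FRET p53 reading. Human HCT-116 cells received compounds in DMSO (217-fold dilution) for 16 h.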

[12] = TOX21_p53_BLA_p5_viability: Viability Assessment in the Tox21 HCT-116 p53 Agonism Beta-lactamase Assay, Phase 5 (AID 2283600)
Method in brief: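 Viability came from CellTiter-Glo ATP luminescence, read after 30 min at room temperature. Before this, HCT-116 p53-bla cells (4000/well) had 16 hours of compound exposure at 37C, with DMSO stocks diluted 217-fold on transfer.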

[13] = biological target: Cellular tumor antigen p53 (Homo sapiens) (UniProt P04637); test: TOX21_p53_BLA_p4_ratio: Tox21 HCT-116 p53 Agonism Beta-lactamase Assay, Ratio, Phase 4 (AID 2283601)
Method in brief: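 HCT116 cells carrying an inducible beta-lactamase reporter were plated at 4000 cells/well, rested 5 h, then exposed to compounds in DMSO (217-fold dilution) for 16 h at 37C. CCF4-AM substrate was loaded 2 h at room temperature; 460/530 nm emission ratio scored gain-of-signal versus DMSO.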

[14] = Tanguay_ZF_120hpf_MORT_legacy: (Legacy) Oregon State University Tanguay Lab 120 Hour Post-fertilization zebrafish Assay for Mortality (AID 2283633)
Method in brief: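 Static waterborne exposure from 6 to 120 hpf at 28C of single dechorionated wild-type (5D) embryos per well, 0.64% DMSO final. Death recorded present/absent by brightfield at 24 and 120 hpf.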

[15] = Tanguay_ZF_120hpf_YSE_legacy: (Legacy) Oregon State University Tanguay Lab 120 Hour Post-fertilization zebrafish Assay for Yolk Sac Edema (AID 2283634)
Method in brief: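 Presence or absence of yolk sac edema was recorded at 120 hpf in surviving larvae. These were wild-type Tropical 5D embryos, chorion removed at 4 hpf, held in static exposure at 28C from 6 hpf with 0.64% DMSO vehicle.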

[16] = Tanguay_ZF_120hpf_AXIS_legacy: (Legacy) Oregon State University Tanguay Lab 120 Hour Post-fertilization zebrafish Assay for Body Axis Malformation (AID 2283635)
Method in brief: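 Binary scoring of axis defects at 120 hpf under brightfield, fitted positive versus DMSO. Tropical 5D embryos, chorion removed by pronase at 4 hpf, were singly exposed in sealed, dark plates at 28C from 6 hpf; DMSO 0.64% final.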

[17] = Tanguay_ZF_120hpf_EYE_legacy: (Legacy) Oregon State University Tanguay Lab 120 Hour Post-fertilization zebrafish Assay for Eye Malformation (AID 2283636);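 also: binary presence or absence of eye malformation scored by brightfield in 120 hpf larvae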
Method in brief: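 Static waterborne exposure of dechorionated zebrafish embryos (strain Tropical 5D), 6 to 120 hpf, sealed plates at 28C, 0.64% DMSO vehicle. Eye malformation is scored as a binary endpoint, with gain of signal analysed relative to DMSO.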

[18] = Tanguay_ZF_120hpf_SNOU_legacy: (Legacy) Oregon State University Tanguay Lab 120 Hour Post-fertilization zebrafish Assay for Snout Malformation (AID 2283637)
Method in brief: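 Dechorionated zebrafish, individually housed from 6 hpf in covered, sealed wells at 28C with 0.64% DMSO vehicle, were examined at 120 hpf for snout malformation. Responses were binary and analysed positive-direction relative to DMSO.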

[19] = ATG_XTT_Cytotoxicity: Cytotoxicity Assessment in the Attagene TRANS-FACTORIAL HepG2 Assay (AID 2283584)
Method in brief: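 Viability endpoint from XTT after 24 h chemical exposure of reporter-transfected human HepG2 liver cells; signal loss fitted relative to DMSO negative control.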

[20] = biological target: Cellular tumor antigen p53 (Homo sapiens) (UniProt P04637); test: TOX21_p53_BLA_p5_ratio: Tox21 HCT-116 p53 Agonism Beta-lactamase Assay, Ratio, Phase 5 (AID 2283599)
Method in brief: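 HCT-116 cells carrying a p53-inducible beta-lactamase reporter were seeded at 4000 cells/well and dosed after 5 h with compound in DMSO (217-fold dilution). After 16 h at 37C, CCF4-AM substrate was added for 2 h, and the 460/530 nm emission ratio was scored as gain-of-signal versus DMSO.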

Measured: AC50

CN(C)C(=O)NC1(c2ccccc2)CCN(CCC[C@]2(c3ccc(Cl)c(Cl)c3)CCCN(C(=O)c3ccccc3)C2)CC1
active: [3] 22 µM | [4] 22 µM | [5] 12.5 µM | [6] 19.1 µM
not listed: [19] | [20]
inactive: all other assays above

Nc1nc(Cl)nc2c1ncn2[C@H]1C[C@H](O)[C@@H](CO)O1
active: [1] 0.888 µM | [3] 1.66 µM | [4] 2.42 µM | [5] 1.56 µM | [8] 271 nM and 790 nM | [10] 468 nM and 960 nM | [13] 244 nM and 886 nM
not listed: [6] | [20]
inactive: all other assays above

O=[Si]=O
not listed: [6] | [7] | [8] | [10] | [12] | [20]
inactive: all other assays above

CC1(C)C(=O)NC(=O)N1CO
not listed: [8] | [9] | [11] | [20]
inactive: all other assays above

O=C1OC(c2ccc(O)cc2)(c2ccc(O)cc2)c2ccccc21
active: [1] 80.3 µM | [3] 82 µM | [4] 72.6 µM
not listed: [6] | [20]
inactive: all other assays above

CCc1cc(C2=C(C(=O)O)N(c3ccccc3C(F)(F)F)S(=O)(=O)c3ccccc32)cc2c1OCO2
active: [1] 87 µM | [2] 69.5 µM | [3] 1.73 µM | [4] 74.8 µM | [6] 74.1 µM | [7] 73.7 µM | [11] 68 µM | [13] 75.1 µM
not listed: [19]
inactive: all other assays above

CC(=O)S[C@H](C(=O)N[C@H]1Cc2ccccc2[C@H]2CCC[C@@H](C(=O)O)N2C1=O)C(C)C
not listed: [6] | [7] | [9] | [11] | [12] | [19] | [20]
inactive: all other assays above
